Assay outcomes: PubChem, National Center for Advancing Translational Sciences (NCATS)
TDP1 cell CPT: growth inhibition of DT40 Tdp1-/-;hTDP1 cells with camptothecin (screen for TDP1 inhibitors) | chicken DT40 Tdp1-/-;hTDP1 cells + 20 nM CPT, ATP luminescence, 48 h | 420,000 tested, 12% active | Potency, µM (titrated, usually from 46.2 µM), without a hit: at the top dose activity change, negative = growth inhibition, most hits filed as inhibitors; note: potency is the fitted concentration of half-maximal effect; nearly all actives have a fitted effect of over 55% in size
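Cell growth measured by CellTiter-Glo luminescence after a minimum 48 h, 37 C compound exposure with 20 nM CPT in Tdp1-knockout DT40 cells stably expressing hTDP1, seeded 400/well; qHTS titration format.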
RORg inh: blocks mouse ROR gamma transcriptional activity; P51450; Drosophila S2 Gal4-RORgamma UAS-luciferase reporter, 20 h; Potency, µM (titrated, usually from 53.6 µM), for inactives: top-dose activity change, negative = inhibition, actives largely listed as inhibitors; 310,000 tested, 5.4% active; note: potency is the fitted concentration of half-maximal effect; nearly all actives have a fitted effect of over 60% in size
Target sequence (P51450 whole entry, looked up, the tested form may be a part): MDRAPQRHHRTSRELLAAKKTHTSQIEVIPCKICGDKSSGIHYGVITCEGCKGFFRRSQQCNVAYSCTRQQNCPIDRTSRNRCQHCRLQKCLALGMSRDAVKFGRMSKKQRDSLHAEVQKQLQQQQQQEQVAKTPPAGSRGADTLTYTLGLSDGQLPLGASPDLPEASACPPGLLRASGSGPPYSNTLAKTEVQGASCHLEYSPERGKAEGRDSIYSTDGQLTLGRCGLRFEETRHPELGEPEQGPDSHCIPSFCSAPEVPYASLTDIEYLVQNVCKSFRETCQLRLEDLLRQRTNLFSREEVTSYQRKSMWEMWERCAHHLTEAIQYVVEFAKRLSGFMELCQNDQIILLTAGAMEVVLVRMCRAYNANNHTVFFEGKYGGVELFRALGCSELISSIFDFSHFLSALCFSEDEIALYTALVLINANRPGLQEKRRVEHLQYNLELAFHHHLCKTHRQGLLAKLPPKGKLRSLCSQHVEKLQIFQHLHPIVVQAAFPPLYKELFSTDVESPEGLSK
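Luciferase reporter read in Schneider cells carrying Gal4-RORγ (mouse) and UAS-Photinus luciferase; cells given compound 1 h before 700 uM copper sulfate induction, then incubated 20 h at ambient temperature.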
TDP1 cell noCPT: qHTS for Inhibitors of human tyrosyl-DNA phosphodiesterase 1 (TDP1): qHTS in cells in absence of CPT; DT40 Tdp1-/- hTDP1 cells, no CPT, ATP luminescence, 48 h; Potency, µM (doses to about 46.2 µM), without a hit: top-dose activity change, negative = growth inhibition, usual class: inhibitors; 420,000 tested, 15% active; note: potency is the fitted concentration of half-maximal effect; nearly all actives have a fitted effect of over 55% in size
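A cellular qHTS used chicken DT40 cells lacking endogenous Tdp1 but carrying stably transfected human TDP1. Compounds were applied without camptothecin, and cell growth kinetics were judged by ATP-dependent luminescence after ≥48 hr.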
VP16 counter: inhibits Gal4-VP16 luciferase reporter, ROR gamma counter-screen; Drosophila S2 Gal4-VP16 UAS-luciferase, luminescence, 20 h; Potency, µM (series often up to 53.6 µM), for the others: at the highest dose activity, negative = inhibition, usual class: inhibitors; 310,000 tested, 3.5% active; AID 2546;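 note: Gal4-VP16 expression switched on by copper sulfate through the metallothionein promoter; potency is the fitted concentration of half-maximal effect; nearly all actives have a fitted effect of over 50% in size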
IL1B secr inh: blocks inflammasome-driven IL-1 beta release; AID 743279; 360,000 tested, 4.7% active; THP-1 LPS/ATP IL-1B secretion, AlphaLISA, 16 h; stronger effect = lower value; activity change, % at 57.5 µM; in the data active = activity change below about -50%; inconclusive = mostly about -30% to -49%
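THP-1 cells pretreated 1 hr with compounds (up to 57.5 uM final), then stimulated with LPS (250 ng/mL final) plus ATP (1.25 mM final); secreted IL-1B measured by AlphaLISA after 16 hr, decreased signal indicating inhibition.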
ELG1 DNA repair: inhibitors of ELG1-dependent DNA repair in HEK293T cells; AID 504467; Potency, µM (top dose mostly 46.1 µM), inactives show at the highest dose activity change, negative = inhibition, actives largely listed as inhibitors; 330,000 tested, 2.3% active; HEK293T ELG1-luciferase reporter, luminescence, 16 h; DNA damage induced by 5-fluorouridine; note: potency is the fitted concentration of half-maximal effect; nearly all actives have a fitted effect of over 55% in size
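In this reporter screen, reduction of luminescence relative to DMSO vehicle indicated activity. Compounds and 5-fluorouridine were added together to 2,000 cells per well, incubated for 16 hr at 37 °C, then developed with ONE-Glo.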
* marks the source's active call; other numbers are inactive results; u = inconclusive; x = no result given; ! = not confirmed by another sample; [ ] = remark or other dose. An excerpt weighted towards active compounds, which were near 21% of everything screened. Unless noted, calls come from the whole dose curve; as a rule, active = well fitted curve in the direction sought with a large enough effect; inconclusive = small, poorly fitted or top-dose-only effect, or another doubt; inactive = no such curve, though single readings can be large; an effect the other way counts as inactive or inconclusive. % is set by controls: 0 for no effect and ±100 for the full control effect.

SMILES	TDP1 cell CPT	RORg inh	TDP1 cell noCPT	VP16 counter	IL1B secr inh	ELG1 DNA repair
Cc1ccc(OCC(=O)N2CCN(Cc3ccc4c(c3)OCO4)CC2)cc1	-6%	14%	u	8%	-11	-19%
Oc1cc(Cl)ccc1Oc1ccc(Cl)cc1Cl	7.7µM*	28%	23µM*	-17%	-70*	x
c1ccc(CCNCc2ccccc2)cc1	4%	2%	-16%	-5%	-7	u
COC(=O)C1=C(c2ccc(F)cc2OCc2ccccc2)C[C@@H]2CC[C@H]1N2C(=O)NC(C)C	u	x	21µM*	x	-14	-16%
CCCCn1c(N)c(C(=O)OCC2CCCO2)c2nc3ccccc3nc21 (stereo unspecified)	18µM*	-10%	18µM*	-23%	-2	9.2µM*
CS(=O)c1ccc(-c2nc(-c3ccc(F)cc3)c(-c3ccncc3)[nH]2)cc1 (stereo unspecified)	30µM*!	7%	15µM*	-2%	x	x
CC(=O)O[C@H]1CC[C@@]2(C)[C@H](C1)C(=O)C[C@H]1[C@@H]3CC[C@@H]4[C@@H](CN5C[C@@H](C)CC[C@H]5[C@@]4(C)O)[C@@H]3C[C@@H]12	-26%	-19%	u	-3%	-6	4%
CCN1C(=O)NC(=O)/C(=C/c2cc(C)n(-c3sc(C)c(C)c3C#N)c2C)C1=O	u	-1%	u	-14%	-22	u
CC(C)(C)c1ccc(C(=O)Nc2ccc(Cl)cc2C(=O)c2ccccc2)cc1	7%	x	-9%	x	x	x
COCCOC(=O)c1c(N)n(Cc2ccccc2)c2nc3ccccc3nc12	u	16%	u	9%	-17	18µM*
OC1CCC(Nc2ccn3nc(-c4cccc(OCc5ccccc5)c4)cc3n2)CC1 (stereo unspecified)	u	x	u	x	11	x
COc1ccc(N2CCN(Cc3nc4ccccc4[nH]3)CC2)cc1	3%	-1%	-8%	1%	31	9%
COc1cccc(-c2nc3cc4c(cc3cc2CN(C(=O)c2cccs2)C2CC2)CCC4)c1OC	u	x	16µM*	x	x	x
Cc1ccc(S(=O)(=O)N2CN3CCN(C3)C2)cc1	16µM*	-5%	u	-1%	0	1%
CN1[C@H]2CC[C@@H]1C(C(=O)N1CCOCC1)=C(O)C2	4%	x	-5%	x	10	u
Cc1cccc(N2CCN(C(=O)c3ccc(CNc4c(N5CCC(C)CC5)c(=O)c4=O)cc3)CC2)c1C	u	-13%	16µM*	-9%	0	u
COC(=O)C1=C(c2ccccc2OCc2ccccc2)C[C@@H]2CC[C@H]1N2C	u	x	23µM*	x	-15	x
Cc1cccc(CN2CCCC(C(=O)c3ccc4c(c3)OCO4)C2)n1 (stereo unspecified)	-6%	3.2µM*	-28%	13µM*	14	4%
O=C(Nc1cccc(F)c1)N1CC2(CCN(C(=O)Oc3ccccc3)CC2)C1	9%	28%	u	1%	x	x
CCCCn1c(N)c(N(CCOC)C(=O)CN2CC=C(c3ccccc3)CC2)c(=O)[nH]c1=O	u	-26%	u	1%	4	21%
CCOC(=O)c1nc2ccccc2c(=O)n1-c1cccc(C)c1	u	1%	u	13%	4	-1%
Cc1c(NP(=S)(C(C)(C)C)C(C)(C)C)c(=O)n(-c2ccccc2)n1C	-18%	-2%	-16%	0%	29	12%
CC(C)[C@@]1(NC(=O)[C@@H]2C=C3c4cccc5[nH]cc(c45)C[C@H]3N(C)C2)O[C@@]2(O)[C@@H]3CCCN3C(=O)[C@H](Cc3ccccc3)N2C1=O	x	28%	x	-7%	x	-9%
O=C(Oc1ccccc1)N1CCC2(CCN(Cc3nccs3)CC2)CC1	-29%	-1%	u	-6%	x	x
CCN(CC)CCO	-1%	5%	6%	-12%	-1	16%
SMILES	TDP1 cell CPT	RORg inh	TDP1 cell noCPT	VP16 counter	IL1B secr inh	ELG1 DNA repair
O=C(NC1CCCCCC1)c1ccc[nH]c1=S	-6%	0.45µM*	-34%	0.79µM*	-6	23%
CCCCn1c(NC(=O)c2ccco2)c(C(=O)OCC)c2nc3ccccc3nc21	9.2µM*	u	4.6µM*	-19%	u	u
CC(N)Cc1ccc2c(c1)OCO2 (stereo unspecified)	-13%	x	-10%	x	x	x
COOCC1(C(=O)OC)C[C@H](c2ccc(OC)cc2)N(Cc2ccccc2OC)[C@@H]1c1ccccc1C (stereo partly specified)	u	x	u	x	8	x
C=CCN(CC(=O)c1sc(C(=O)OCC)nc1C)c1cccc(Br)c1	u	x	u	x	26	x
COC(=O)C1(C(=O)OC)C[C@H](c2ccc(OC)cc2)N(Cc2ccccc2OC)[C@@H]1c1cccs1	16µM*	x	21µM*	x	u	x
Nc1cccc(SC2CC(=O)N(c3ccc(Cl)cc3C(=O)c3ccccc3)C2=O)c1 (stereo unspecified)	u	x	21µM*	x	13	x
c1ccc2c(c1)[IH]c1ccccc1-2	0.052µM*	x	0.052µM*	x	-94*	x
CC1(C)C(C(Cl)Cl)C2(Cl)C(Cl)C(Cl)C1(Cl)C2(Cl)Cl (stereo unspecified)	u	-16%	-14%	-4%	x	x
CC(=O)C1CCC2C3C(N4CC4)CC4=CC(=O)CCC4(C)C3CCC12C (stereo unspecified)	3.7µM*	x	4.6µM*	x	-2	x
CNC(=O)OCC[N+](C)(C)C	5%	-1%	-19%	2%	x	x
COc1cccc(-n2c(/C=C/c3ccccn3)nc3ccccc3c2=O)c1	u	u	u	-9%	-84*	u
O=[N+]([O-])c1cc(F)c(N2CCCCCC2)cc1N1CCNCC1	16µM*	-36%	u	4%	-8	16%
O=C(CNC(=O)c1cccs1)NCC(=O)OCC(=O)c1ccc([N+](=O)[O-])cc1	18µM*	-3%	u	1%	0	-6%
COc1ccc(OC)c(NC(=O)Cn2cc(C(=O)c3ccccc3F)c3ccccc32)c1	u	x	23µM*	x	x	x
